Experiment in all cases: NCI-60 one-dose screen, 48 h (100 = growth as untreated, 0 = no growth, -100 = all killed)
Common to all, as to details: 10 µM

The test system of test [1] is NCI-H23 lung.
Test [2] deals with NCI-H226 lung.
Test [3] relates to NCI-H322M lung.
For test [4], the system named is HOP-62 NSCLC.
For test [5], the system named is NCI-H460 lung.
The test system of test [6] is HOP-92 NSCLC.
Test [7] relates to NCI-H522 lung.
The test system of test [8] is A549/ATCC NSCLC.
In test [9] the test system is 786-0 renal.
In test [10] the test system is COLO 205 colon.
The test system of test [11] is DU-145 prostate.
Test [12] has as its system K-562 leukemia.
The test system of test [13] is MALME-3M melanoma.
Test [14] concerns MDA-MB-231 breast.
For test [15], the system named is RXF 393 renal.
The test system of test [16] is SF-268 CNS.
In test [17] the test system is SF-295 CNS.
The subject of test [18] is SF-539 CNS.
The subject of test [19] is UACC-257 melanoma.
For test [20], the system named is M14 melanoma.

Drawing on PubChem BioAssay (NCI), this text covers growth for 8 compounds.

The panel holds about 83,000 compounds, 20% with a hit somewhere; the sample as a whole holds those more often.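 Growth was measured after 48 h exposure to one concentration of compound in 96-well plates. Values under 10 count as active.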 Values without a mark were called inactive. Active and inactive are the calls of the source.

`CCCc1ccnc(NS(=O)(=O)c2ccc(N)cc2)n1`: the growth was 62.8% in test [1]; 79.2% in test [2]; 103% in test [3]; 105% in test [4]; 95.4% in [5]; 93.1% in test [6]. Besides, the growth in test [7] is 56.6%; in test [8], 79.3%; in [9], 90.3%; in [10] it was 37.8%; in test [11] it was 117%; in test [12] it was 54.7%. Also, the growth in test [13] was 67.1%; in test [14] it was 81.9%; in test [15], 102%; in test [16], 95.6%; in test [17], 95.9%; in test [18] it was 71.8%. Further, the growth in [19] is 43.4%; in test [20], 95.8%.
Turning to `CCN(Cc1ccccc1)C1CCN(Cc2cc(Br)ccc2O)CC1`, the growth is 41.3% in test [1]; 63.4% in test [2]; 88.8% in test [3]; 58.1% in test [4]; 49.6% in test [5]; 5.9% (active) in test [6]. In addition, the growth in [7] was 61%; in test [8], 58.9%; in [9], 62.7%; in test [10], -20.6% (active); in test [11], 67.4%; in test [12], 11.6%. Further, the growth in [13] was 42.7%; in test [14] it was 26.3%; in test [15], 48.7%; in [16], 65.9%; in test [17] it was 63.8%; in test [18], 74.8%. Further, the growth in [19] was 46.1%; in [20], 46.6%.
Take `Oc1cc(O)c(Br)cc1Br`: the growth in test [1] is 110%; in [2] it was 103%; in test [3] it was 91.8%; in [4] it was 105%; in test [5], 108%; in test [6], 85.4%. Further, the growth is 88.8% in [7]; 98.9% in test [8]; 93.1% in test [9]; 101% in test [10]; 107% in [11]; 97.5% in test [12]. Further, the growth in test [13] is 120%; in [14] it was 112%; in test [15] it was 110%; in [16] it was 100%; in test [17] it was 98.7%; in [18], 96.4%. Moreover, the growth was 102% in test [19] and 92.9% in [20].
Turning to `N/C(=N\O)c1cn(C2OC(CO)C(O)C2O)c2ncnc(N)c12` (stereo not given), the growth in test [1] is -1.68% (active); in [2], 26.4%; in [3], 11%; in test [4] it was -18.8% (active); in [5], -44.1% (active); in [6] it was -6.61% (active). Moreover, the growth in [7] was -42.9% (active); in test [8], 4.88% (active); in test [9], 20.9%; in test [10], -92.4% (active); in [11], 0.144% (active); in [12], 7.52% (active). The growth in test [13] was -78.3% (active); in test [14], 5.86% (active); in [15] it was -9.98% (active); in [16], 9.34% (active); in test [17] it was -16.7% (active); in [18] it was 1.24% (active). Further, the values for the growth in test [19] and in [20] were -23.8% (active) and -28.3% (active), respectively.
For `CCCN(CCC)CCCNC(=O)c1cc2c(-c3ccc(OC)c(OC)c3)nn(C)c2s1`, the growth in test [1] is 11.6%; in test [2], 37.5%; in [3] it was 22%; in test [4] it was 34.5%; in test [5] it was 8.52% (active); in test [6], -7.72% (active). Further, the growth is -17% (active) in [7]; 9.14% (active) in [8]; 29.5% in test [9]; 90.1% in test [10]; 13% in test [11]; 6.33% (active) in test [12]. Besides, the growth in test [13] is 27.6%; in test [14], 21.8%; in test [15] it was -2.45% (active); in test [16], 14.5%; in test [17] it was 35%; in [18], 10.9%. Moreover, the growth in test [19] is 7.46% (active); in test [20], 9.55% (active).
Turning to `NCCNc1ccc2cc(-c3nc4ccccc4[nH]3)c(=O)oc2c1`, the growth in test [1] was 90.7%; in [2] it was 87.4%; in test [3] it was 103%; in test [4] it was 94.7%; in test [5], 98.9%; in test [6], 82.7%. Also, the growth is 97.3% in test [7]; 102% in test [8]; 106% in test [9]; 104% in test [10]; 103% in test [11]; 81.3% in test [12]. Also, the growth is 105% in test [13]; 66% in [14]; 108% in [15]; 92.3% in test [16]; 98.2% in test [17]; 94.2% in [18]. Also, the growth in [19] was 98.6%; in test [20] it was 104%.
Take `COC(=O)[C@]12CC[C@@H](C)[C@H](C)[C@@H]1C1=CC[C@@H]3[C@@]4(C)C[C@@H](O)[C@H](O)[C@@](C)(CO)[C@@H]4[C@H](O)C[C@@]3(C)[C@]1(C)CC2`: the growth was -50% (active) in test [1]; -42.8% (active) in [2]; -29% (active) in [3]; -59.5% (active) in test [4]; -72.5% (active) in [5]; -56% (active) in test [6]. Besides, the growth in [7] was -78.9% (active); in test [8], -62.3% (active); in test [9], -65.1% (active); in [10], -87.5% (active); in test [11], -82.5% (active); in [12] it was -31.7% (active). Further, the growth in test [13] was -55.9% (active); in test [14], -66.3% (active); in [15], -81.6% (active); in test [16], -31% (active); in test [17], -78.5% (active); in test [18], -58.4% (active). The values for the growth in test [19] and in [20] were -85.1% (active) and -71.3% (active), respectively.
Take `CN(C1c2ccccc2Oc2ccccc21)S(=O)(=O)c1cc(Cl)ccc1Cl`: the growth in test [1] is 69.8%; in test [2] it was 62.7%; in test [3], 78.4%; in test [4], 48.6%; in [5], 34.5%; in test [6] it was 34.8%. Besides, the growth in test [7] was 3.68% (active); in [8], 52.4%; in test [9], 64.1%; in test [10] it was 53%; in test [11], 78.2%; in [12], 14.9%. For the same compound, the growth in [13] was 54.3%; in test [14], 69.7%; in test [15], 73.5%; in test [16], 68.6%; in [17] it was 29.1%; in test [18], 60.6%. The figures for the growth in test [19] and in [20] were 63.6% and 39.2%, respectively.
